Reference: PubChem BioAssay AID588456 (National Center for Advancing Translational Sciences (NCATS), 2011)
Screen size: about 390,000 compounds; about 55 (0.01%) were called active. Calls come from the whole dose curve; as a rule, active = well fitted inhibition curve with a large enough effect; inconclusive = small, poorly fitted or top-dose-only effect; inactive = no such curve, though single readings can be large or run the other way. The list is a sample of the results.

What follows are compounds tested against Thioredoxin reductase 1, cytoplasmic (Rattus norvegicus) (UniProt O89049) (assay: qHTS Assay for Substrates of Mammalian Selenoprotein Thioredoxin Reductase 1 (TrxR1): qHTS). Settings: purified TrxR1 substrate turnover, NADPH consumption readout; series mostly up to 114 µM.
Text: The selenoprotein thioredoxin reductase (TrxR; EC 1.8.1.9) is a FAD containing homodimeric pyridine nucleotide-disulfide oxidoreductase with many cellular roles. Together with NADPH and its prime substrate thioredoxin (Trx), the enzyme forms the core of the Trx system. The mammalian Trx system exerts a wide spectrum of functions including redox regulation, antioxidant defense, regulation of transcription factors as well as support of cell growth and replication. Many of these functions involve the reduction of Trx, which may subsequently reduce a number of different substrates including ribonucleotide reductase, peroxiredoxins or NFkB. Mammalian TrxR itself also has a broad substrate specificity, reducing both protein and non-protein substrates, including low molecular weight compounds such as dehydroascorbate, lipoic acid, ubiquinone, and juglone. In addition, several drugs in clinical use for anticancer treatment are indeed known to target TrxR1.
This BioAssay is a validation of an NADPH fluorescence-based, dual-purpose qHTS rTrxR1 assay designed to find potential inhibitors and substrates of rTrxR1. For this particular BioAssay, actives are potential substrate. See related BioAssay for inhibition data deposition.
NIH Molecular Libraries Probe Production Network [MLPCN]
NIH Chemical Genomics Center [NCGC]
Assay Provider: Elias Arner, Karolinska Institute
Assay protocol: 2 uL of reagents (buffer in column 4 as negative control and 90 nM rTrxR1 in columns 1-3 and 5-48) were dispensed into Greiner black solid-bottom 1,536-well assay plates, followed by 1 uL of NADPH (400 uM final concentration) to each well. The plates were centrifuged at 1000 rpm for 15 seconds and subsequently incubated for 5 min at room temperature (~22 deg C) to allow for rTrxR1 reduction. Compounds (23 nL) were then transferred via Kalypsys pin tool equipped with 1536-pin array (10 nL slotted pins, V&P Scientific, San Diego, CA). In addition, a duplicate 2-fold serial dilution of the control compounds auranofin, a known gold-based TrxR1 inhibitor, and juglone (5-hydroxy-1,4-naphthoquinone), a natural TrxR1 substrate, were pin-transferred to columns 2 and 3, respectively. After incubation for 15 min at room temperature (~22 deg C), 1 uL of selenite (400 uM final concentration) were dispensed to each well. The plate was immediately transferred to a ViewLux high-throughput CCD imager (PerkinElmer), wherein kinetic measurements of NADPH fluorescence (Ex 340 nm, Em 450 nm) were acquired (8 minute kinetic read, see Table 1). Read 1 was utilized to assess the capacity of a compound to serve as an rTrxR1 substrate, i.e. a decrease in NADPH fluorescence compared to the no-compound background is an indication of a substrate behavior for that particular compound. For inhibitory activity of a compound, delta values, computed as the difference in fluorescence intensity between the first and last reads of an 8-minute time kinetic window, were used. All reagents were diluted in an assay buffer consisting of 50 mM Tris-HCl, pH 7.5, 2 mM EDTA, and 0.01% Tween-20.
Throughout the screen, reagent bottle and all liquid lines were made light-tight to minimize reagent degradation. All screening operations were performed on a fully integrated robotic system (Kalypsys, San Diego, CA) containing one RX-130 and two RX-90 anthropomorphic robotic arms (Staubli, Duncan, SC). Library plates were screened starting from the lowest and proceeding to the highest concentration, and a 'double-pinning' step of the highest concentration was required to access higher concentrations of compounds. Vehicle-only plates, with DMSO being pin-transferred to the columns 5-48, were inserted uniformly at the beginning and the end of each library in order to monitor and record any shifts in the background, which can be affected by reagent dispensers or loss in enzyme activity over time. […]
% is set by controls: 0 for no effect and ±100 for the full control effect.
Note: nearly all actives have a fitted effect of over 50% in size.

Sequence of Thioredoxin reductase 1, cytoplasmic (Rattus norvegicus) (O89049 whole entry, looked up): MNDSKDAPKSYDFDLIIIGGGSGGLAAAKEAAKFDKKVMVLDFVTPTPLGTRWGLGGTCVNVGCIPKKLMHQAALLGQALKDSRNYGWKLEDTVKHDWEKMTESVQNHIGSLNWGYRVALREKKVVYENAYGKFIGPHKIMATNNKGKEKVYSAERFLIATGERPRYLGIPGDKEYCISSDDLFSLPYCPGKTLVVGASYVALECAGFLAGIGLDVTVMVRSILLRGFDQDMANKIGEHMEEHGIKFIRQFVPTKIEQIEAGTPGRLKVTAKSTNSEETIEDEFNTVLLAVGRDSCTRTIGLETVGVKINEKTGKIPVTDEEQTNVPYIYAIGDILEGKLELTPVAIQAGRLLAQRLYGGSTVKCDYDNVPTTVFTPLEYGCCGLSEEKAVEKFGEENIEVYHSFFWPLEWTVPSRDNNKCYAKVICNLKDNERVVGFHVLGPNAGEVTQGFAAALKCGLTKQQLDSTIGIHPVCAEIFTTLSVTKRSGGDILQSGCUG

Activity change, negative = substrate turnover, inactive:
Cc1ccc(-c2nc(=N)sn2Cc2ccccc2)cc1
C[N+]1(CC(=O)c2cccs2)CCOCC1
COc1ccccc1OCCNCC(O)COc1cccc2[nH]c3ccccc3c12 (stereo unspecified)
CN(C)c1ccc(/C=c2\[nH]c(=O)/c(=C/c3ccc(N(C)C)cc3)[nH]c2=O)cc1
Cc1ccc(-n2nc(C)c(C(=O)O)c2-n2cccc2)cc1
OC(CBr)CN1CCCCC1 (stereo unspecified)
O=C(O)/C(=C/c1c(C(=O)O)[nH]c2cc(Cl)cc(Cl)c12)c1ccccc1
Cc1ccc(-c2nnc(Nc3ccc(OCC(N)=O)cc3)c3ccccc23)cc1S(=O)(=O)NCC1CCCO1 (stereo unspecified)
CCc1cccc(NC(=O)c2cnc(N3CCOCC3)c3ccccc23)c1
CCC(=O)N1CCc2cc(Br)cc(S(=O)(=O)NCc3ccc(Cl)cc3)c21
Cc1cc2oc(C(=O)N(Cc3ccc(Cl)cc3)Cc3ccco3)c(C)c2cc1Cl
O=C(C[n+]1ccncc1)c1ccc2c(c1)CCCC2
CNCCCOc1cc2nc(N3CCCN(C)CC3)nc(NC3CCN(C)CC3)c2cc1OC
C=CCNC(=O)c1ccc2nc(-c3ccco3)c(-c3ccco3)nc2c1
Clc1cccc[n+]1CCCC[n+]1ccccc1Cl
Cc1ccc(NC(=O)c2ccc3[nH]c(C)cc(=O)c3c2)c(C)c1
O=C(COC(=O)c1ccccc1OCCOc1ccccc1)Nc1cccc(Br)c1
O=C1CC(c2ccc(F)cc2F)c2cc3c(cc2N1)OCO3 (stereo unspecified)
NS(=O)(=O)c1ccc(NC(=O)CSc2nnc3c(n2)[nH]c2ccccc23)cc1
COc1cc2[nH]c(C)c(CCN3CCN(c4ccccc4)CC3)c2cc1OC
COc1ccc(CCNC(=O)CCCn2c(=O)c3ccccc3n(Cc3ccc(C)cc3)c2=O)cc1OC
Cc1ccc(-c2cc(N)n(Cc3cccc(Cl)c3)n2)cc1
Oc1ccc(Cn2cc[nH]c2=S)cc1
OCC(O)C(O)C(O)C(O)C=Nc1ccc(/C=C/c2ccnc3ccccc23)cc1 (stereo unspecified) 5.9% [at 0.0914 µM]
CC(C)CNc1ncnc2c1nnn2C
CCN1CCN(c2ccc(/C=C/c3ccnc4ccccc34)cc2)CC1
CCC(C(=O)Nc1cccc(-c2nc3cccnc3s2)c1C)c1ccccc1 (stereo unspecified)
COC(=O)c1scc(-c2ccccc2)c1S(=O)(=O)Nc1ccccc1
C(=Nc1ccc(/C=C/c2ccnc3ccccc23)cc1)Nc1ccc(/C=C/c2ccnc3ccccc23)cc1
COc1cc2nc(N3CCCN(C)CC3)nc(NC3CC3)c2cc1OC
Cc1ccc(Cl)cc1NC(=O)NC1COc2ccccc2C1 (stereo unspecified)
O=C(NCc1ccccc1)c1cccc(NC(=O)N2CCSc3ncccc32)c1
CC1(C)CC(=O)c2cc(C(=O)NCc3ccccc3)c(=O)[nH]c2C1
CCCCCCCNc1ccc(/C=C/c2ccnc3ccccc23)cc1
O=C(CC1Oc2ccc(Cl)cc2NC1=O)NCc1ccccc1 (stereo unspecified)
CSc1cccc(NC(=O)CN2C(=O)CCc3cc(S(=O)(=O)N4CCCCC4)ccc32)c1
Cc1ccc(NC2=C(c3ccc(C(F)(F)F)cc3)C(=O)c3ccccc32)cc1F
CNC(=O)c1ccc(-c2nc(CN3CCc4ccccc43)c(C)o2)cc1
O=C(c1ccco1)N(Cc1cccs1)c1ccc(O)cc1
S=c1[nH]c(=S)c2n[nH]nc2[nH]1 -1.94% [at 0.0914 µM]
CC(C)(C)c1ccc(C(=O)C[N+]2(C)CCCc3ccccc32)cc1 (stereo unspecified)
O=C(O)C1=C/C(=C/C=[N+]2c3cc(O)c(O[C@H]4OC(CO)[C@@H](O)[C@@H](O)[C@@H]4O)cc3C[C@@H]2C(=O)[O-])C[C@H](C(=O)O)N1 (stereo partly specified)
CC1CC(C)CN(c2oc(-c3ccc(OCc4ccc(Cl)cc4)cc3)nc2C#N)C1 (stereo unspecified) 6.36% [at 0.0914 µM]
c1ccc(Cn2nnc3c(N4CCCCC4)ncnc32)cc1
CCC(=O)N1CCc2cc(S(=O)(=O)NC(C(=O)NCCc3ccc(C)cc3)C(C)C)ccc21 (stereo unspecified)
OCCNc1ncnc2oc(-c3ccco3)c(-c3ccco3)c12
O=[N+]([O-])c1ccc(/C=C/c2ccc3cccnc3c2)cc1
Cc1ccc(-c2nc3ccccn3c2Nc2ccc(F)cc2)o1
O=C(Nc1ccc(O)c(-c2nc3ccccc3o2)c1)c1ccc(-c2cccc(Cl)c2)o1
CCc1cccc(NC(=O)CN(C)S(=O)(=O)c2ccc3[nH]c4c(c3c2)CCCC4)c1
COc1cc2nc(C#Cc3nc4cc(OC)c(OC)cc4[nH]3)[nH]c2cc1OC
NC(=O)Nc1ccc(/C=C/c2ccnc3ccccc23)cc1
CCOC(=O)C1CCCN(C(=O)Cn2ncc3c(C)n(Cc4ccc(F)cc4)c(C)c3c2=O)C1 (stereo unspecified)
COc1ccc(/C=C/c2ccnc3ccccc23)cc1OC
O=C(Nc1ccc([N+](=O)[O-])cc1)c1cnn2c1NC(=C1CC1)C=C2C(F)F
COc1ccc(-c2nc(CN3CCC(C(=O)NCc4ccccc4)CC3)c(C)o2)cc1OC
Cc1c(CCO)sc[n+]1CC(=O)c1ccc2ccccc2c1
CN(C)c1cccc2ccccc12
O=C(Nc1ccc(Cl)cc1)c1cnn2c1NC(=C1CC1)C=C2C(F)F
O=C(Cn1cc(SCc2ccccc2)c2ccccc21)N1CCCCC1
Cc1ccc(C(=O)Nc2ccc(OCc3cc(=O)n4c5c(sc4n3)CCCC5)cc2)cc1
N#Cc1ccc[n+](CC(=O)c2ccc(O)c(O)c2)c1
Cc1ccc(Nc2c(-c3ccc(C)s3)nc3ccccn23)cc1
COc1ccc(S(=O)(=O)Nc2cccc3cccnc23)c(N)c1
Cc1cccc(-c2nnc(SC(C)C(=O)Nc3ccccc3)n2C)c1 (stereo unspecified)
CCn1c(C)c(C)c2cc(C(=O)NCCc3cc(OC)ccc3OC)ccc21
Cc1csc[n+]1CCC1CCCCC1
CC(C)(C)C1CCC(NC(=O)c2cnn3c2NC(=C2CC2)C=C3C(F)F)CC1 (stereo unspecified)
O=[N+]([O-])c1ccc(S(=O)(=O)N2CCN(c3nc(-c4ccccc4)nc4ccccc34)CC2)cc1
Cc1cccc(-n2ccnc2SCC(=O)Nc2cc(C(F)(F)F)ccc2Cl)c1
CN1CCN(/[N+]([O-])=N/Oc2ccc([N+](=O)[O-])cc2[N+](=O)[O-])CC1
COc1cc2nc(N3CCCN(C)CC3)nc(NC(C)C)c2cc1OC
CN(N=O)c1ccc(C=C2c3ccccc3-c3ccccc32)cc1
COc1ccc(-c2nc(=N)sn2-c2ccccc2)cc1
CN(C)c1ccc(/C=C/c2c3ccccc3nc3ccccc23)cc1
CN(C)c1cc2c(Nc3ccc4c(cnn4Cc4ccccc4)c3)ncnc2cn1
CC(C)(C)n1ncc2c(=O)n(Cc3ccc(C(=O)c4ccccc4)cc3)cnc21
CC(C)(C)OC(=O)N(Cc1ccco1)S(=O)(=O)c1ccccc1Br
CC(=O)c1ccc[n+](C(C)CCC(C)[n+]2cccc(C(C)=O)c2)c1 (stereo unspecified) 4.01% [at 0.0914 µM]
CCOc1ccc(CCNC(=O)c2csc3c2CCCCC3)cc1
CN(C(=N)N)c1ccc(/C=C2\C=Cc3ccccc32)cc1
Cc1cccc(-n2ncc(C(=O)N3CCc4ccccc4C3)c2C2CCN(C(=O)OC(C)(C)C)CC2)c1
Cc1cccc(NC(=O)CSc2nc3c(oc4ccccc43)c(=O)n2-c2ccc(F)cc2)c1
COc1cc(CNCCSc2nnnn2C)ccc1OCc1c(F)cccc1Cl 7.47% [at 11.4 µM]
CC1(C)Cc2ccccc2-c2c[nH]c(=O)n21
O=C(c1ccc2c(=O)n(Cc3ccco3)c(=S)[nH]c2c1)N1CCCC1
N#Cc1ccc[n+](CC(=O)c2ccc(F)cc2)c1
Nc1ncnc2nnsc12 7.52% [at 0.0914 µM]
Oc1ccc(Br)cc1C1C=C(c2ccc3c(c2)OCO3)NC(c2ccc(Cl)cc2)N1 (stereo unspecified) 6.51% [at 0.0914 µM]
COc1cc(CN(CC2CCCO2)C(=O)c2ccccc2F)cc(OC)c1OC (stereo unspecified)
ClC/C=C/C[n+]1ccccc1Cl
CCOC(=O)c1c(C)oc2ccc(N(C(=O)c3ccncc3)S(=O)(=O)c3ccc(CC)cc3)cc12
CCCCC(CCCC)c1ccc(C=Nc2ccc(/C=C/c3ccnc4ccccc34)cc2)cc1
COc1cc(OC)c(/C=C/c2ccnc3ccccc23)c(OC)c1
CCOC(=O)c1cccc(NC(=O)c2cc(S(=O)(=O)N3CCCC(C)C3)cn2C)c1 (stereo unspecified)
O=C(Nc1ccccc1)c1ccccc1OCc1ccccc1
